Rows were chosen to be rich in hits. Some 15% of all compounds tested hit in one or more screens of this group.
RORg inh: ROR gamma (mouse) transcription inhibition; Drosophila S2 Gal4-RORgamma UAS-luciferase reporter, 20 h; Potency, µM (doses to about 53.6 µM), for the others: at the top dose activity change, negative = inhibition, hits mostly inhibitors; actives 5.4% (n = 310,000); AID 2551; note: nearly all actives have a fitted effect of over 60% in size
Target sequence (P51450 whole entry, looked up, the tested form may be a part): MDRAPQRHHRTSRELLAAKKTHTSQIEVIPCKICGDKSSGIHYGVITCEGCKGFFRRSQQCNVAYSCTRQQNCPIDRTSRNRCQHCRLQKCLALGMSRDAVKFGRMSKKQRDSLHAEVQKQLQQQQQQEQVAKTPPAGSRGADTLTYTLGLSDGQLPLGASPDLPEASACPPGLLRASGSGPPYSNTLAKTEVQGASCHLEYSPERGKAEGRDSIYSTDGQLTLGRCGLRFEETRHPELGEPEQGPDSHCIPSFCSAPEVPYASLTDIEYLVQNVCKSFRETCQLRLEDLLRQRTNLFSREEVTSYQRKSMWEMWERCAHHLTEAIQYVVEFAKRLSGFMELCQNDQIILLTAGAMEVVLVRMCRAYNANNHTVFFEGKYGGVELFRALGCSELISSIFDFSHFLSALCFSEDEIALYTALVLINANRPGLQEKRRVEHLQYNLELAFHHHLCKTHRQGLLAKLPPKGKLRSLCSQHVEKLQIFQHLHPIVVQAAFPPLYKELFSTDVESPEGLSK
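ROR gamma transcriptional activity was tracked as Gal4-UAS luciferase output in stably transfected Drosophila Schneider cells, with compound added 1 hr before 700 uM copper sulfate induction and a 20 hr ambient-temperature incubation.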
12-LOX inh: ALOX12 (human) lipoxygenase inhibition; Potency, µM (doses to about 108 µM), for inactives: at the top dose activity change, negative = inhibition, most hits filed as inhibitors; purified 12hLO, xylenol orange hydroperoxide absorbance; actives 1.1% (n = 580,000)
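Purified human 12hLO (150 nM final) in 25 mM Hepes, 0.01% Triton X-100, pH 7.0 was preincubated 15 min at room temperature with compound. Then 40 uM arachidonic acid was added, 30 min. Hydroperoxide was read by Fe-XO absorbance ratio 573/405 nm.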
TDP1 cell noCPT: qHTS for Inhibitors of human tyrosyl-DNA phosphodiesterase 1 (TDP1): qHTS in cells in absence of CPT; DT40 Tdp1-/- hTDP1 cells, no CPT, ATP luminescence, 48 h; Potency, µM (series often up to 46.2 µM), inactives show at the top dose activity change, negative = growth inhibition, hits mostly inhibitors; actives 15% (n = 420,000); note: nearly all actives have a fitted effect of over 55% in size
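Chicken DT40 Tdp1-/- cells stably complemented with human TDP1 were seeded at 400 cells/well with DMSO in place of 20 nM camptothecin. After compound pinning, cells grew at least 48 hr at 37 °C; viability read by CellTiter-Glo luminescence.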
ELG1 repair inh: ELG1-dependent DNA repair inhibition. Potency, µM (series often up to 46.1 µM), without a hit: at the highest dose activity change, negative = inhibition, usual class: inhibitors. actives 2.3% (n = 330,000). HEK293T ELG1-luciferase reporter, luminescence, 16 h; DNA damage induced by 5-fluorouridine; note: nearly all actives have a fitted effect of over 55% in size
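5-Fluorouridine DNA damage + compound/DMSO, 2,000 cells/well, 16 h, 37 °C/5% CO2. ONE-Glo, 30 min RT, luminescence. Readout = decrease in reporter signal.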
VP16 counter: Gal4-VP16 reporter inhibition counter-screen. Drosophila S2 Gal4-VP16 UAS-luciferase, luminescence, 20 h. Potency, µM (titrated, usually from 53.6 µM), for inactives: at the top dose activity, negative = inhibition, usual class: inhibitors. actives 3.5% (n = 310,000);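 note: Gal4-VP16 expression switched on by copper sulfate through the metallothionein promoter; nearly all actives have a fitted effect of over 50% in size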
DT40 TDP1 CPT: growth inhibition of DT40 Tdp1-/-;hTDP1 cells with camptothecin (screen for TDP1 inhibitors); chicken DT40 Tdp1-/-;hTDP1 cells + 20 nM CPT, ATP luminescence, 48 h; Potency, µM (doses to about 46.2 µM), without a hit: top-dose activity change, negative = growth inhibition, usual class: inhibitors; actives 12% (n = 420,000); AID 686979; note: nearly all actives have a fitted effect of over 55% in size
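Cell growth measured by CellTiter-Glo luminescence after a minimum 48 h, 37 C compound exposure with 20 nM CPT in Tdp1-knockout DT40 cells stably expressing hTDP1, seeded 400/well; qHTS titration format.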
Active calls of the source: *; [ ] = remark or other dose. Calls come from the whole dose curve; as a rule, active = well fitted curve in the direction sought with a large enough effect; inconclusive = small, poorly fitted or top-dose-only effect, or another doubt; inactive = no such curve, though single readings can be large; an effect the other way counts as inactive or inconclusive. % is set by controls: 0 for no effect and ±100 for the full control effect; potency is the fitted concentration of half-maximal effect.

CCOC(=O)c1ccc2c(c1)nc(C1CCN(S(=O)(=O)c3cccs3)CC1)n2CC was read as RORg inh -10.4%, 12-LOX inh -9.1%, TDP1 cell noCPT inconclusive, ELG1 repair inh inconclusive, VP16 counter -14.4% and DT40 TDP1 CPT 14.6µM*.
`CN(Cc1nc2ccccc2c(=O)[nH]1)Cc1nc2ccsc2c(=O)[nH]1` gave RORg inh 0.398µM*, 12-LOX inh 14.1%, TDP1 cell noCPT 0.92µM*, ELG1 repair inh inconclusive, VP16 counter 5.01µM* and DT40 TDP1 CPT 0.517µM*.
`CCn1c(=O)c(C(=O)NCc2ccc(F)cc2)c(O)c2ccccc21` gave RORg inh 12.6µM*, 12-LOX inh 2.5%, TDP1 cell noCPT inconclusive, ELG1 repair inh 9.9%, VP16 counter inconclusive and DT40 TDP1 CPT 9.2µM*.
COCCCNCc1cc(C)n(-c2cc(S(=O)(=O)N3CCOCC3)ccc2N2CCCC2)c1C was read as 12-LOX inh 208.8%, TDP1 cell noCPT inconclusive and DT40 TDP1 CPT inconclusive.
For CCNC(=O)C1(C)CCCN1Cc1c(F)cccc1F (centres undefined) the results were 12-LOX inh inconclusive, TDP1 cell noCPT 16.4µM* and DT40 TDP1 CPT inconclusive.
CC1=C(C(=O)N(C(C)C)C(C)C)CC(CC(=O)NC(c2ccccc2)c2ccccc2)C(=O)N1Cc1ccc(C(C)(C)C)cc1 (centres undefined) was read as 12-LOX inh -3.9%, TDP1 cell noCPT inconclusive and DT40 TDP1 CPT inconclusive.
Screening CC(Sc1nc2cc(S(=O)(=O)N3CCCCC3)ccc2o1)C(=O)Nc1ccccc1 (centres undefined) returned 12-LOX inh -1.7%.
Cc1noc(C)c1CS(=O)(=O)c1cc(F)ccc1F was read as 12-LOX inh 2.1%.
C=CCn1c(=O)c(C(=O)Nc2cc(C)ccn2)c(O)c2ccccc21 was read as RORg inh 9.2%[1.91 µM], 12-LOX inh 9.4%, TDP1 cell noCPT 25.9µM*, ELG1 repair inh 10.9%, VP16 counter 4.0% and DT40 TDP1 CPT 29.1µM*.
COc1ccc(-c2cc(C)nc3c(-c4ccccc4)cnn23)cc1 was read as RORg inh inconclusive, 12-LOX inh 0.6%, TDP1 cell noCPT -7.3%, ELG1 repair inh inconclusive, VP16 counter inconclusive and DT40 TDP1 CPT -13.7%.
Screening CCOC(=O)Cc1csc(NC(=S)NC(=O)c2ccc(Cl)cc2)n1 returned RORg inh 7.08µM*, 12-LOX inh -22.3%, TDP1 cell noCPT inconclusive, ELG1 repair inh inconclusive, VP16 counter inconclusive and DT40 TDP1 CPT inconclusive.
Screening Cc1sc(NC(=O)c2cccs2)nc1-c1ccccc1 returned RORg inh inconclusive, 12-LOX inh -26.2%, TDP1 cell noCPT inconclusive, ELG1 repair inh inconclusive, VP16 counter -13.7% and DT40 TDP1 CPT 23.1µM*.
CC1(C)[N+]([O-])=C2C(=[N+]([O-])C1(C)C)c1ccccc1/C2=N\O was read as RORg inh -28.5%, 12-LOX inh inconclusive, TDP1 cell noCPT -17.8%, ELG1 repair inh -3.0%, VP16 counter -4.1% and DT40 TDP1 CPT -18.7%.
For CC(C)(C)CC(C)(C)N=C1Nc2ccc(Cl)cc2NC12C[C@H]1CCC(=O)N3CC[C@@H](C2)[C@@H]13 (some centres undefined) the results were TDP1 cell noCPT 12.6µM* and DT40 TDP1 CPT inconclusive.
CCOC(=O)C1=CCN(S(=O)(=O)c2ccc(C)cc2)C1c1cccc(Br)c1 (centres undefined) was read as 12-LOX inh -24.3%, TDP1 cell noCPT inconclusive and DT40 TDP1 CPT 16.4µM*.
`COc1ccc(C2C3=C(CCCC3=O)OC3=C2C(=O)CCC3)cc1OC` gave 12-LOX inh 1.6%.
O=[N+]([O-])c1ccccc1N/N=C/c1c[nH]c2ccccc12 was read as RORg inh 24.2%, 12-LOX inh inconclusive, TDP1 cell noCPT inconclusive, ELG1 repair inh inconclusive, VP16 counter inconclusive and DT40 TDP1 CPT inconclusive.

Screens (PubChem BioAssay)
